USP10 inh – inhibitors of human USP10 deubiquitinase; Ubiquitin carboxyl-terminal hydrolase 10 (Homo sapiens), Q14694; AID 1645856, 2021; 47,000 compounds, 1.1% hits; purified USP10, Ub-rhodamine fluorescence, 60 min; inhibition, % at 20 µM
UCHL1 inh – inhibitors of human UCHL1 deubiquitinase; purified UCHL1, Ub-rhodamine cleavage fluorescence; 47,000 compounds, 0.2% hits; AID 1645859, 2021; inhibition, % at 20 µM
USP7 inh – inhibitors of human USP7 deubiquitinase. Ubiquitin carboxyl-terminal hydrolase 7 (Homo sapiens), Q93009. 47,000 compounds, 0.3% hits. inhibition, % at 20 µM. purified USP7, Ub-rhodamine cleavage fluorescence. AID 1645854, 2021
OTUD3 inh – inhibitors of human OTUD3 deubiquitinase. OTU domain-containing protein 3 (Homo sapiens), Q5T2D3. AID 1645858, 2021. inhibition, % at 25 µM. purified OTUD3, Ub-rhodamine fluorescence, 2 h. 47,000 compounds, 0.7% hits
USP8 block – inhibitors of human USP8 deubiquitinase | Ubiquitin carboxyl-terminal hydrolase 8 (Homo sapiens), P40818 | purified USP8, Ub-rhodamine cleavage fluorescence, 30 min | inhibition, % at 20 µM | 47,000 compounds, 4.2% hits
USP28 block – inhibitors of human USP28 deubiquitinase; Ubiquitin carboxyl-terminal hydrolase 28 (Homo sapiens), Q96RU2; purified USP28, Ub-rhodamine cleavage fluorescence, 30 min; inhibition, % at 25 µM; 47,000 compounds, 3% hits; AID 1645857, 2021
An asterisk follows results filed as active; nt = no result given. Hits are enriched below; roughly 6.8% of the tested compounds scored in any of these assays. Rule as the data show it: active = inhibition above about 30%; inactive = the rest.

SMILES | USP10 inh | UCHL1 inh | USP7 inh | OTUD3 inh | USP8 block | USP28 block
O=C1CCSc2ccccc2N1Cc1cccc(F)c1 | 4 | 0 | -19 | -3 | -12 | 17
Cc1ccc(C)c(N(C)C(=O)c2nn(C)c3c2CSc2ccccc2-3)c1 | 6 | 8 | 7 | 15 | 13 | 27
CCN1C[C@@H]2C[C@]2(c2ccccc2OC)C(=O)c2ncccc21 | -4 | 1 | -8 | -20 | 94* | 1
CC(C)CNC(=O)c1ccc2c(c1)nc1n2CCN(Cc2ccco2)C1 | -3 | -2 | 0 | -10 | 0 | -12
COCCN1C(=O)c2ccccc2C(C(=O)Nc2ccc3c(c2)OCO3)C12CCCC2 (centres undefined) | 0 | 4 | 9 | 13 | 69* | 23
CCOc1cc(C2Nc3ccccc3C(=O)N2c2ccc3c(c2)OCO3)ccc1O (centres undefined) | 2 | 5 | -2 | 2 | 31* | 6
O=C(NCc1ccc(Cl)cc1)c1noc2c1CCc1sccc1-2 | -7 | -2 | -4 | -1 | 75* | -5
CC(NC(=O)c1ccccc1)c1nc2ccccc2n1CC(=O)Nc1ccc2c(c1)OCO2 (centres undefined) | 56* | 0 | 27 | 10 | 74* | 15
Cc1nc(C2CN(Cc3csc(C4CCCC4)n3)CCO2)n[nH]1 (centres undefined) | 1 | 0 | 0 | 8 | 19 | 3
COc1cccc(CNc2nc3c(S(=O)(=O)c4ccc(F)cc4)nnn3c3ccccc23)c1 | 1 | -3 | 6 | 0 | 9 | 2
Cc1ccccc1-c1nc(NC(=O)COc2ccc(F)cc2)no1 | 4 | 1 | -1 | 2 | 2 | 6
COc1ccc(C)cc1NC(=O)NCCc1cn(C)c2ncccc12 | 0 | 1 | 2 | -2 | 10 | 16
O=C(Nc1cccc(-c2nc3cnccc3o2)c1)c1cccc(F)c1 | -4 | -4 | -2 | 0 | -10 | nt
CC(NC(=O)c1cc2c(=O)n(C)ccc2n1C)c1ccccc1 (centres undefined) | 3 | 3 | 3 | 7 | 45* | 7
Cc1c(CC(=O)N2CCN(c3ccc(F)cc3)CC2)c(=O)oc2cc(O)ccc12 | 0 | -2 | 0 | -7 | 18 | -5
Cc1ccc(C(=O)Nc2cnc(N3CCOCC3)nc2)cc1C | -6 | -3 | -7 | 0 | -5 | 40*
COc1cccc(OCC(=O)Nc2ccc3c(c2)CCC(=O)N3Cc2ccccc2)c1 | 8 | 3 | 7 | 9 | 8 | 35*
Cn1c2ccccc2c(=O)c2c(=O)n(-c3cccc(Cl)c3)c(-c3cccs3)nc21 | 63* | 29 | 66* | -7 | 94* | -21
O=C(Nc1ccc2nc3n(c(=O)c2c1)CCCC3)c1ccc2c(c1)OCO2 | -4 | 4 | 3 | -8 | -4 | 1
COc1ccc(NC(=O)c2ccc(C)cc2)cc1 | 5 | 0 | 2 | 4 | 0 | 25
Cc1noc(C)c1CN1CC[C@H]2O[C@H](C(=O)NCc3ccco3)CC[C@H]21 | -4 | -5 | -1 | 33* | -277 | -2
O=S(=O)(O)c1cc2cc3ccccc3cc2[nH]1 | -2 | 0 | -5 | -5 | 87* | 0
O=C(NCCC1=CCCCC1)C1CCCN(c2ccc(N3CCOCC3)nn2)C1 (centres undefined) | 0 | -2 | -2 | -6 | -16 | -4
C/C=C(\CO)C(=O)O[C@H]1[C@H](O)[C@@H](C(=O)OC)O[C@@H]2C[C@H]3O[C@@H](n4cnc5c(N)ncnc54)[C@H](OC)[C@H]3O[C@]21O | -3 | 1 | 0 | 12 | -2 | -1
C=C1Nc2ccccc2C(=O)N1c1cccc(NC(=O)c2ccc(C)c(C)c2)c1 | -2 | 6 | 2 | 30* | 0 | 22
SMILES | USP10 inh | UCHL1 inh | USP7 inh | OTUD3 inh | USP8 block | USP28 block
COc1ccc(C2C3=C(CC(c4ccco4)CC3=O)Nc3ccccc3N2C(=O)C(F)(F)F)cc1 (centres undefined) | 6 | 4 | 1 | 0 | 14 | 0
CNC(=O)c1cc2nc(N(C)C)n(-c3ccc(F)cc3)c2s1 | -5 | 5 | -5 | 3 | 89* | 46*
O=S1(=O)CCC(S(=O)(=O)Nc2cccc(C(F)(F)F)c2)C1 (centres undefined) | 0 | 0 | 0 | -4 | 0 | -8
CC(C(=O)NCc1ccc2c(c1)OCO2)N1CCN(c2ccc(O)cc2)CC1 (centres undefined) | 8 | 11 | 14 | 15 | 60* | 30
Cc1ccc(CC(=O)Nc2ccc(C)cc2-c2n[nH]c(C3CC3)n2)cc1 | 30* | 7 | 9 | -7 | 64* | -6
Cc1ccc(C(=O)N2CCC3(CC2)CCN(c2cccnc2)C3=O)cc1 | 3 | 0 | 3 | 7 | 3 | 9
Cc1ccc(CN2CC[C@H]3CO[C@H](CNS(C)(=O)=O)[C@H]3C2)cc1 | -2 | 1 | -1 | -2 | -102 | 1
O=C(Nc1ccc(F)cc1)c1c(O)c2cnn(Cc3ccccc3)c2[nH]c1=O | 6 | 0 | 4 | 4 | 42* | 3
COc1ccccc1C(=O)Nc1c(C(=O)N2CCOCC2)oc2ccccc12 | 0 | -3 | -23 | -16 | 1 | -12
Cc1ccc(CNC(=O)CCCn2c(=O)c3sccc3n(CC(=O)Nc3cc(Cl)ccc3C)c2=O)cc1 | 28 | -1 | 19 | 40* | 29 | 55*
CCOc1ccc(NS(=O)(=O)c2ccc(NC(=O)COc3ccccc3C)cc2)cc1 | 17 | 7 | 8 | 0 | 19 | 11
COc1ccc(C2CCCN2C(=O)c2cnn3cc(C)cnc23)c(OC)c1 (centres undefined) | 0 | -1 | -1 | 0 | 3 | -5
O=C(NCC(=O)N1CCc2[nH]c3ccccc3c2C1)c1ccc(F)cc1 | -3 | -20 | -22 | -48 | -14 | -51
Cc1ccc(CNC(=O)C2CCCN(C(=O)c3[nH]c(C)cc3C)C2)cc1 (centres undefined) | -1 | 3 | 2 | 9 | 9 | 3
Cc1cccc(OCc2nc(C)c(C(=O)NC3CCCC3)s2)c1 | 3 | -1 | 0 | 3 | 0 | 0
O=C(Nc1cc(F)ccc1F)c1cc(-c2cccnc2)n[nH]1 | 12 | 0 | 10 | 4 | 5 | nt
CCCCCCCCC/C=C/C(=O)CCc1c(O)c(C=O)c2c(c1O)C(=O)OC2O (centres undefined) | 45* | 86* | 87* | 75* | 31* | 71*
CC1CCN(c2cc(-n3cnc(C(=O)N4CCCC(C)C4)c3)ncn2)CC1 (centres undefined) | 1 | -2 | -9 | -2 | -1 | 62*
COc1cccc(Nc2nc3c(S(=O)(=O)c4ccccc4)nnn3c3ccccc23)c1 | 20 | 7 | 24 | 4 | 38* | nt
CCN1CCN(c2ccc(NC(=O)c3ccc(OC)cc3)cn2)C1=O | 2 | 2 | 2 | 9 | 12 | 45*
O=C(N[C@@H](Cc1ccccc1)c1nc2ccccc2[nH]1)c1ccncc1 | -2 | 3 | 1 | 5 | 10 | 5
COc1ccc(NC(=O)Nc2ccc3nc4n(c(=O)c3c2)CCCC4)cc1OC | 6 | 5 | 6 | 6 | 2 | 31*

Compound activity deposited in PubChem by Buhrlage Lab, Dana-Farber Cancer Institute and Novartis Institutes for BioMedical Research (Cambridge, Mass).
